From PubChem BioAssay AID1697 (The Scripps Research Institute Molecular Screening Center, 2009)
The list shows a part of the results. A number with no mark means an inactive call. The source made the active and inactive calls.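 How the source made its calls: active means percent activation above the mean of DMSO-only control wells plus 3 SD of those wells (cut at about 18% in these data); inactive means the rest.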

Molecular target: Neuropeptide Y receptor type 1 (Homo sapiens) (UniProt P25929)
Test: human Y1 receptor agonism – cell-based, fluorescence, counter-screen for NPY-Y1 potentiator project, confirmation (AID 1697);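 further: cells challenged with isoproterenol plus Ro 20-1724 with no NPY in test wells; Y1 agonism lowers isoproterenol-driven cAMP and reduces probe fluorescence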
Settings: HEK293 Y1-CNGC, membrane potential fluorescence, agonist mode; at 3.6 µM; hits give high values

Sequence of Neuropeptide Y receptor type 1 (Homo sapiens) (P25929 whole entry, looked up): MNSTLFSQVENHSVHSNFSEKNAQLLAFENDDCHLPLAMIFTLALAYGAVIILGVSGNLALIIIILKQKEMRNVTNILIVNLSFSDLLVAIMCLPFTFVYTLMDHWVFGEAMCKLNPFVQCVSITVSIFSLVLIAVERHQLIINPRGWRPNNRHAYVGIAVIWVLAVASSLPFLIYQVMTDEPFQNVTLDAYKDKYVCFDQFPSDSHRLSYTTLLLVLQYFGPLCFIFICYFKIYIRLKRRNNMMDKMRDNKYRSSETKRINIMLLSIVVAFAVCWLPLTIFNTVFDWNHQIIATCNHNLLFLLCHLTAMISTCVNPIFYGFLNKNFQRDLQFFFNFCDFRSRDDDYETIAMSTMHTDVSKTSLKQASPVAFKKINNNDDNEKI

SMILES: Cc1nn(Cc2ccccc2Cl)c(Cl)c1C(=O)OC(C(=O)NC(N)=O)C(C)C (configuration not stated)
- activation: 30.6% (active)

SMILES: CSC1=NP(=S)(SC)N(C)c2nc3n(c21)CCC3 (configuration not stated)
- activation: 9.49%
